Assay results from PubChem BioAssay (NCATS).
Inconclusive results are not listed. The source made the active and inactive calls. The call rests on the fitted dose curve; in most records, active means well fitted cell-killing curve with a large enough effect; inconclusive means small, poorly fitted or top-dose-only effect, or effect the other way; inactive means no such curve, though single readings can be large or run the other way.

Tests used:
[1] = Quantitative High-Throughput drug screen in 47 multiple myeloma cell lines against the NCATS MIPE library collection: OCIMY5_PLB cell viability assay (AID 1918988); further: nearly all actives have a fitted effect of over 65% in size
In short: (§1)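 qHTS format: cells plated (500/well), pin-dosed with MIPE 4.0 compounds, kept 48 h at 37 °C. Readout was CellTiter-Glo luminescence, median RLU.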

[2] = Quantitative High-Throughput drug screen in 47 multiple myeloma cell lines against the NCATS MIPE library collection: OPM1_PLB cell viability assay (AID 1918989); further: nearly all actives have a fitted effect of over 40% in size
In short: as §1

[3] = Quantitative High-Throughput drug screen in 47 multiple myeloma cell lines against the NCATS MIPE library collection: U266_ATCC cell viability assay (AID 1919864); further: nearly all actives have a fitted effect of over 35% in size
In short: as §1

[4] = Quantitative High-Throughput drug screen in 47 multiple myeloma cell lines against the NCATS MIPE library collection: XG1_PLB cell viability assay (AID 1919866); further: nearly all actives have a fitted effect of over 35% in size
In short: as §1

[5] = Quantitative High-Throughput drug screen in 47 multiple myeloma cell lines against the NCATS MIPE library collection: VP6_DJ cell viability assay (AID 1919867); further: nearly all actives have a fitted effect of over 40% in size
In short: as §1

[6] = Quantitative High-Throughput drug screen in 47 multiple myeloma cell lines against the NCATS MIPE library collection: PE2_PLB cell viability assay (AID 1919869); further: nearly all actives have a fitted effect of over 35% in size
In short: as §1

[7] = Quantitative High-Throughput drug screen in 47 multiple myeloma cell lines against the NCATS MIPE library collection: RPMI8226_ATCC cell viability assay (AID 1919871); further: nearly all actives have a fitted effect of over 30% in size
In short: as §1

[8] = Quantitative High-Throughput drug screen in 47 multiple myeloma cell lines against the NCATS MIPE library collection: OPM2_DSMZ cell viability assay (AID 1919872); further: nearly all actives have a fitted effect of over 30% in size
In short: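 qHTS of the MIPE 4.0 collection: 500 myeloma cells/well, 48 h drug exposure at 37C in 5% CO2, then CellTiter-Glo for 5 min at room temperature before luminescence reading.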

[9] = Quantitative High-Throughput drug screen in 47 multiple myeloma cell lines against the NCATS MIPE library collection: KMS11_JCRBsus cell viability assay (AID 1919873); further: nearly all actives have a fitted effect of over 50% in size
In short: as §1

[10] = Quantitative High-Throughput drug screen in 47 multiple myeloma cell lines against the NCATS MIPE library collection: KMS28BM_JCRB cell viability assay (AID 1919874); further: nearly all actives have a fitted effect of over 35% in size
In short: as §1

[11] = Quantitative High-Throughput drug screen in 47 multiple myeloma cell lines against the NCATS MIPE library collection: SKMM1_PLB cell viability assay (AID 1919863); settings: SKMM1 myeloma viability, CellTiter-Glo ATP, 48 h; viability: stronger effect = lower value; further: nearly all actives have a fitted effect of over 35% in size
In short: as §1

[12] = Quantitative High-Throughput drug screen in 47 multiple myeloma cell lines against the NCATS MIPE library collection: XG6_PLB cell viability assay (AID 1919865); further: nearly all actives have a fitted effect of over 40% in size
In short: as §1

[13] = Quantitative High-Throughput drug screen in 47 multiple myeloma cell lines against the NCATS MIPE library collection: KMS28PE_JCRB cell viability assay (AID 1918983); further: nearly all actives have a fitted effect of over 35% in size
In short: as §1

[14] = Quantitative High-Throughput drug screen in 47 multiple myeloma cell lines against the NCATS MIPE library collection: PCM6_Riken cell viability assay (AID 1919870); further: nearly all actives have a fitted effect of over 30% in size
In short: as §1

[15] = Quantitative High-Throughput drug screen in 47 multiple myeloma cell lines against the NCATS MIPE library collection: KMS34_JCRB cell viability assay (AID 1918985); further: nearly all actives have a fitted effect of over 40% in size
In short: as §1

[16] = Quantitative High-Throughput drug screen in 47 multiple myeloma cell lines against the NCATS MIPE library collection: OCIMY7_PLB cell viability assay (AID 1918987); settings: OCI-MY7 myeloma viability, CellTiter-Glo ATP, 48 h; viability (% of DMSO): at 45.8 µM (top of the series); further: nearly all actives have a fitted effect of over 65% in size
In short: as §1

[17] = Quantitative High-Throughput drug screen in 47 multiple myeloma cell lines against the NCATS MIPE library collection: UTMC2_PLB cell viability assay (AID 1919868); settings: CellTiter-Glo ATP luminescence, 48 h; viability (% of DMSO control): at 45.8 µM (top of the series); further: nearly all actives have a fitted effect of over 55% in size
In short: as §1

[18] = Quantitative High-Throughput drug screen in 47 multiple myeloma cell lines against the NCATS MIPE library collection: L363_DSMZ cell viability assay (AID 1918984); settings: L363 myeloma viability, CellTiter-Glo ATP luminescence, 48 h; viability (% of control): at 45.8 µM (top of the series); further: nearly all actives have a fitted effect of over 40% in size
In short: as §1

Measured: Potency
Potency means the concentration at half of the fitted maximal effect.

CCN1CCN(c2ccc(Nc3cc(N(C)C(=O)Nc4c(Cl)c(OC)cc(OC)c4Cl)ncn3)cc2)CC1
inactive: [3] | [6] | [7] | [9] | [10]
active: [1] 13.2 µM | [2] 0.0235 µM | [4] 11.8 µM | [5] 23.5 µM | [8] 0.209 µM

CNC(=O)c1cc(COc2nnc(Nc3ccc(Cl)cc3)c3ccoc23)ccn1
inactive: [2] | [3]
active: [1] 20.9 µM | [11] 23.5 µM | [7] 20.9 µM

CC(=O)O[C@]1(C(C)=O)CC[C@H]2[C@@H]3C=C(Cl)C4=CC(=O)[C@@H]5C[C@H]5[C@]4(C)[C@@H]3CC[C@@]21C
active: [1] 23.5 µM | [3] 8.33 µM | [12] 4.18 µM | [4] 7.43 µM | [5] 7.43 µM | [6] 11.8 µM | [7] 20.9 µM
inactive: [8] | [9] | [10]

COc1cc2c(cc1OC)[C@@H]1Cc3ccc(OC)c(OC)c3CN1CC2
inactive: [12] | [4]
active: [13] 20.9 µM | [1] 5.9 µM | [3] 11.8 µM | [7] 18.7 µM | [8] 13.2 µM | [9] 7.43 µM | [10] 8.33 µM

Cc1cccc2c1CC[C@H](CN1CCC(c3c(Cl)cccc3Cl)CC1)C[C@@H]2O
active: [1] 2.64 µM | [12] 20.9 µM | [4] 20.9 µM | [5] 14.8 µM | [6] 20.9 µM | [14] 18.7 µM | [7] 16.6 µM | [9] 14.8 µM | [10] 14.8 µM

COc1cc2nccc(Oc3ccc(NC(=O)Nc4cc(C)on4)c(Cl)c3)c2cc1OC
active: [15] 4.18 µM | [1] 16.6 µM | [2] 20.9 µM | [3] 20.9 µM | [12] 0.118 µM | [4] 1.66 µM | [7] 23.5 µM | [9] 20.9 µM

CC(C)(OCc1nn(Cc2ccccc2)c2ccccc12)C(=O)O
inactive: [15] | [2] | [6] | [14] | [7] | [8] | [9] | [10]

Cc1ccc(C(=O)N(CCCN)[C@@H](c2nc3cc(Cl)ccc3c(=O)n2Cc2ccccc2)C(C)C)cc1
active: [11] 23.5 µM | [3] 26.4 µM | [14] 5.26 µM
inactive: [15] | [8] | [9]

C[C@H](c1ccc(F)cc1CCCC(=O)O)N(c1cc(F)ccc1F)S(=O)(=O)c1ccc(Cl)cc1
active: [16] 13.2 µM | [1] 14.8 µM | [12] 2.64 µM | [5] 3.72 µM | [17] 14.8 µM | [14] 6.62 µM | [8] 3.32 µM

O=C1NC(=O)C(=Cc2ccc(-c3ccc(F)cc3O)o2)S1
active: [18] 0.833 µM | [16] 3.72 µM | [2] 14.8 µM | [12] 2.35 µM | [5] 2.96 µM | [6] 7.43 µM | [7] 9.35 µM
inactive: [3] | [8] | [10]

Cc1ccc(S(=O)(=O)Nc2nc3ccccc3nc2Nc2ccc3nsnc3c2)cc1
active: [18] 0.204 µM | [16] 1.44 µM | [2] 1.15 µM | [11] 7.24 µM | [12] 0.0724 µM | [4] 0.575 µM | [5] 0.645 µM | [17] 1.02 µM | [9] 11.5 µM

CO[C@@H]1C(N(C)C(=O)c2ccccc2)C[C@H]2O[C@]1(C)n1c3ccccc3c3c4c(c5c6ccccc6n2c5c31)C(=O)NC4=O (stereo partly specified)
active: [15] 3.32 µM | [16] 0.935 µM | [1] 5.26 µM | [11] 11.8 µM | [3] 13.2 µM | [17] 2.64 µM | [6] 3.72 µM | [7] 5.26 µM | [9] 2.35 µM

C#CCN(C)CC1=Cc2ccccc2Oc2ccccc21
inactive: [12] | [4] | [6] | [14] | [7] | [8]
active: [13] 18.7 µM | [1] 20.9 µM

CC(C)(C)c1[nH]cnc1C=c1[nH]c(=O)c(=Cc2ccccc2)[nH]c1=O
inactive: [4] | [8] | [9]
